In PubChem BioAssay (NCATS):
Results filed as inconclusive are left out. Calls of active or inactive are those of the source. Calls follow the shape of the dose curve; as a rule, active = well fitted activation curve with a large enough effect in the main read-out, with a control signal flat (not every such curve was filed as active); inconclusive = small, poorly fitted or top-dose-only effect, or effect the other way, or a change in a side signal; inactive = flat fitted curve, though single readings scatter.

Target: 3',5'-cyclic-AMP phosphodiesterase 4B (Homo sapiens) (UniProt Q07343)
Test: qHTS Assay for Inhibitors of PDE-IV (AID 607); also: % of control where 0% means no effect
Conditions: HEK293 ACTOne CNG channel cells, membrane potential fluorescence; series mostly up to 22.9 µM; activation (PDE inhibition): at the top concentration
Source text: NIH Chemical Genomics Center [NCGC]
NIH Molecular Libraries Screening Centers Network [MLSCN]
The cyclic nucleotide phosphodiesterases (PDEs) are proteins that catalyze hydrolysis of 3', 5'-cyclic nucleotides, such as cyclic adenosine monophosphate (cAMP) and cyclic guanosine monophosphate (cGMP), to their corresponding 5'-nucleotide monophosphates. These enzymes play an important role in controlling cellular concentrations of cyclic nucleotides and have a central role in a variety of intracellular signaling events. cAMP PDEs are emerging as a promising class of drug targets in asthma and cardiovascular disease therapeutic areas.
There are no commercially available cell-based screening assays for PDE inhibitors: currently biochemical assays are done using pure substrates (cAMP or cGMP) and purified recombinant PDE enzymes. As with other biochemical screens on intracellular targets, false positives and false negatives may result from issues involving cell membrane permeability, cellular metabolism, and the like.
Here we report the development of a cell-based screening assay for cAMP phosphodiesterase (PDE) inhibitors. The assay is based on the BD ACTOne# technology (BD Biosciences) which utilizes a modified cyclic nucleotide-gated channel (CNG) to monitor intracellular cAMP changes in live cells. The CNG channel is localized on the plasma membrane, and opens when the intracellular cAMP level increases, resulting in ion flux and cell membrane depolarization. The influx of cations through the CNG channel can be quantified using membrane potential (MP) dyes. We modified the BD ACTOne technology to allow the detection of PDE inhibitors, and performed an inhibitor screen for PDE-IV, which is expressed endogenously in HEK293 cells. We optimized this assay in homogeneous 1536-well plate assay format for high throughput screening.
NCGC Assay Protocol Summary:
The medium contained 10% FBS (Invitrogen), 2 mM L-glutamine, and 250 ug/ml G418 (Cellgro) and 1 ug/ml puromycin (Clontech). ACTOneTM parental cells (BD Biosciences) were maintained in the same medium without puromycin.
The activity of the CNG channel was measured by BD ACTOneTM membrane potential dye kit (BD Biosciences). Forskolin, a positive control for cAMP activation and RO 20-1724, a PDE inhibitor, were both purchased from Sigma and solublized in DMSO.
Sequence,Parameter,Value,Description
1,Reagent,3 uL,1000 cells/well 1536 TC treated Black plate
3,Compound,0.5 uL,Kalypsys dispense RO 20-1724 100 uM final [A]
4,Reagent,3 uL,BD membrane potential dye
6,Compound,23 nL,Final concentration was 0.7nM to 22.9uM
8,Detector,EX 535 / EM 590 [B],Envision
Footnotes: [A] The stock 2 mM RO 20-1724 PDE inhibitor was made in 10 % DMSO. Parental cell line received 10 uM forskolin + 100 uM RO. [B] Envsion settings: Bottom Excitation 535/20 nm top emission 590/20, gain of 150 and 5 flashes per well.
Keywords: PDE, PDE-IV, cytotoxicity, flourescence, MLSMR, MLSCN, NIH Roadmap, qHTS, NCGC

Sequence of 3',5'-cyclic-AMP phosphodiesterase 4B (Homo sapiens) (Q07343 whole entry, looked up): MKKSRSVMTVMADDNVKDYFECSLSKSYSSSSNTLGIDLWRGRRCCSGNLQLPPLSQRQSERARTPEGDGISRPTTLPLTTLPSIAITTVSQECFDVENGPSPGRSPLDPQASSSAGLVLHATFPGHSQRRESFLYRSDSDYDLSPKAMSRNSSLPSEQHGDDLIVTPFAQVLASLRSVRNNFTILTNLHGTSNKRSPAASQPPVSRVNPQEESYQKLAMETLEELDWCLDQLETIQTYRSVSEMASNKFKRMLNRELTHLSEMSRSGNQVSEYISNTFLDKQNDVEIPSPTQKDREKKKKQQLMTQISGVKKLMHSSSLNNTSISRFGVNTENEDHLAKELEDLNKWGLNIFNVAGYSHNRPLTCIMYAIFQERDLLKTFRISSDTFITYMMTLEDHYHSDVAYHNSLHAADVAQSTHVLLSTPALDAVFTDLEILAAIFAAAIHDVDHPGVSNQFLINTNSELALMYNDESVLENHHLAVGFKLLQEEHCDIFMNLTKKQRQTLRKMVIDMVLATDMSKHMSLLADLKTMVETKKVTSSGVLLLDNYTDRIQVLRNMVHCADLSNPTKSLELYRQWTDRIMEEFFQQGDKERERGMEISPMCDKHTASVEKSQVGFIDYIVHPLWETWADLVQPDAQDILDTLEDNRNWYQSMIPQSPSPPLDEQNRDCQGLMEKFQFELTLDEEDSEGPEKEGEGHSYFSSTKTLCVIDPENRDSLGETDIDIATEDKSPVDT

Activation (PDE inhibition), inactive:
CC(=O)NCCNc1cc(-c2ccccc2CN(C)C)ncn1 2.04%, COc1ccc(-n2c(=O)cnc3cnc(OC)nc32)cc1 21.2%, N#Cc1cccc(-c2nc3cnc(N4CCOCC4)nc3n(C3CC3)c2=O)c1 -2.47%, COCCNc1ccnc(-c2ccccc2CN(C)C)n1 -5.94%, COC(=O)N1CCC2(CCCN(c3ccc(-c4ccccc4)cc3)C2)CC1 12%, COc1ccccc1-c1cncnc1Nc1ccc(F)cc1 15.7%, FC(F)(F)c1cc(CN2CCCC3(CCNCC3)C2)cc(C(F)(F)F)c1 5.61%, Cc1noc(C)c1-c1nccc(NCc2cccnc2)n1 8.35%, CC(C)=CCc1c2c(c3occ(-c4ccc(O)c(O)c4)c(=O)c3c1O)C=CC(C)(C)O2 1.42%, COC(=O)N1CCC2(CC1)CN(c1ccccn1)C2 5.06%, Cc1ccccc1-c1nccc(NCCN2CCOCC2)n1 -3.14%, O=C(c1csnn1)N1CCC2(CCCN(c3ccccc3)C2)CC1 7.29%, CNc1nc(-c2ccccc2Cl)nc2ccccc12 -4.57%, O=C(c1cnccn1)N1CCC[C@@]2(CCN(c3ncccn3)C2)C1 0.89%, COc1ccccc1CN1CCCC2(CCN(S(C)(=O)=O)CC2)C1 8.72%, CN(C)c1ncc2nc(-c3cc(F)cc(F)c3)c(=O)n(C[C@H]3CCCO3)c2n1 7.51%, CN1CCN(c2ncc3nc(-c4ccc(F)cc4)c(=O)n(Cc4cccs4)c3n2)CC1 -8.98%, COc1ccc(CNc2cc(-c3ccoc3)ncn2)c(OC)c1 -9.9%, Cc1ccccc1-c1cc(NCCN2CCOCC2)ncn1 -4.28%, CS(=O)(=O)N1CCC[C@@]2(CCN(c3ccccc3)C2)C1 27.9%, Clc1ccccc1-c1nccc(-n2ccnc2)n1 17.5%, Cc1noc(C)c1C(=O)N1CCC2(CCN(C(=O)NC(C)C)CC2)CC1 4.27%, CC(=O)N1CCC2(CCCN(C(c3ccccc3)c3ccccc3)C2)CC1 2.69%, O=C(c1ccncc1)N1CCC[C@@]2(CCN(c3ccccn3)C2)C1 4.37%, COc1ccc(-c2nc3cnc(N4CCOCC4)nc3n(-c3ccccc3)c2=O)cc1 19.3%, CC(=O)N1CCC[C@@]2(CCN(Cc3cc(C(F)(F)F)cc(C(F)(F)F)c3)C2)C1 -13%, Cc1cnc(CNc2ncncc2-c2ccc(C(=O)N(C)C)cc2)cn1 -3.56%, COc1ccc(C(=O)N2CCC[C@@]3(CCN(Cc4ccc(C#N)cc4)C3)C2)cc1 14.3%, COCCNc1cc(-c2c(C)noc2C)ncn1 2.56%, COc1ccc(Oc2ncc3nc(-c4ccc(OC)cc4)c(=O)n(C)c3n2)cc1 -16.7%, CC(C)CN1CC[C@@]2(CCCN(C(=O)c3cnccn3)C2)C1 0.171%, COc1ccc(-c2nc3cnc(N4CCN(C)CC4)nc3n(-c3ccc(OC)cc3)c2=O)cc1 1.25%, CN1CCN(c2ncncc2-c2ccccc2C(F)(F)F)CC1 4.95%, COCCn1c(=O)c(-c2cn(C)c3ccccc23)nc2cnc(N3CCNCC3)nc21 -1.49%, COc1ccccc1-c1cncnc1NCCc1cnc[nH]1 -12.7%, COCCn1c(=O)c(-c2ccc(Cl)cc2)nc2cnc(Oc3cccc(Cl)c3)nc21 12.1%, COc1ccc(NC(=O)N2CC[C@@]3(CCCN(C(=O)c4csnn4)C3)C2)cc1 9.17%, N#Cc1cccc(NC(=O)N2CC[C@@]3(CCCNC3)C2)c1 -2.77%, CN(C)Cc1ccccc1-c1cc(Nc2ccccc2)ncn1 25.7%

Potency, inactive:
NCCC(=O)NCCc1cnc[nH]1
